± gives the standard deviation.
Each sequence was assayed on EfPiwi piRISC loaded with piRNA #1 (26 nt) (assay: pre-steady-state target cleavage rate (min^-1); auxiliary factor: 500 nM Ephydatia muelleri Gtsf1; guide: piRNA #1 5'p-UGAGGUAGUAGGUUGUAUAGUAUCCA; MIWI and MILI are mouse PIWI proteins and EfPiwi is from a freshwater sponge; tags in brackets are library labels; higher = faster piRNA-guided slicing of the target).
Outline: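 The pre-steady-state cleavage rate was derived from a burst-and-steady-state fit of Cleave-'n-Seq data. For these assays, 1 nM active affinity-purified piRISC loaded with a single synthetic guide was mixed with […] a transcribed, DNA-blocked target RNA library in HEPES–potassium acetate buffer at 33 °C, with or without 500 nM GTSF1 partner protein, for 0–8 or 0–960 min. Sequencing counts of uncleaved targets were normalised to depth and to weakly complementary targets, and k3 was capped at 0.0001 min^-1 after three trials were pooled.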

Row | Sequence | pre-steady-state target cleavage rate
1 | GGAGACCAUACUAUACAAUCUACUACCUCA | 0.00847 ± 0.004
2 | GGAGACCAUACUAUACUACCUACUACGUCA | 0.0039 ± 0.0028
3 | GGAGAGGAUACAAUACAACCUACAACCUCA | 0.00231 ± 0.0018
4 | GGAGUGGAUAGUAUACAACCUACUACCUGA | 0.00315 ± 0.0017
5 | GGAGACGAUACUAUACAACCAUACUACCUCA | 0.00938 ± 0.0047
6 | GGAGACCAUACUAUACAACCUACUAACCUCA | 0.00357 ± 0.0025
7 | GGAGACGAUACUAUACAACCAACUAGCUCA | 0.00457 ± 0.0027
8 | GGAGACCUAUGAUAACAAGGAACUACCUCA | < 0.0001
9 | GGAGAGGUUACUAUACAACCUAGUACCUCA | 0.00366 ± 0.0015
10 | GGAGACCAUACUAUACAACCUACAUGGAGA [g8:g23:cont:t1A] | 0.00382 ± 0.0038
11 | GGAGAGGAUACUAUACAACGUACUUCCUCA | 0.00375 ± 0.0013
12 | GGAGACCUAUGUAUACAACCUGACUACCUCA | < 0.0001
13 | GGAGACCUAACUAUACAACCACUACCUCA | 0.00546 ± 0.0044
14 | GGAGUGGAUACUAUACAACCUAGUACGUCA | 0.00381 ± 0.0014
15 | GGAGACCUUACUAUACAACCACUACCUCA | 0.0103 ± 0.0057
16 | GGAGUGGAUACUAUACAUCCUACUAGCUCA | 0.00367 ± 0.0024

— the supplement of paper PMC10338343
